Measured values as given in paper PMC4336329 (PLoS ONE, 2015).
Out of some 310,000 compounds screened, about 14,000 (4.5%) showed an effect of 50% or more. Effects have a minus sign here. The sample as a whole holds a higher share of strong results than the screen did.

biological target: human ether-à-go-go-related gene (hERG) potassium channel (human, UniProt Q12809); test: primary screen, population patch clamp on CHO cells stably expressing hERG; higher = less effect of the substance
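Note: peak tail current of the secondary pulse compared with the same well before compound.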

Chain of human ether-à-go-go-related gene (hERG) potassium channel (Q12809 whole entry, looked up): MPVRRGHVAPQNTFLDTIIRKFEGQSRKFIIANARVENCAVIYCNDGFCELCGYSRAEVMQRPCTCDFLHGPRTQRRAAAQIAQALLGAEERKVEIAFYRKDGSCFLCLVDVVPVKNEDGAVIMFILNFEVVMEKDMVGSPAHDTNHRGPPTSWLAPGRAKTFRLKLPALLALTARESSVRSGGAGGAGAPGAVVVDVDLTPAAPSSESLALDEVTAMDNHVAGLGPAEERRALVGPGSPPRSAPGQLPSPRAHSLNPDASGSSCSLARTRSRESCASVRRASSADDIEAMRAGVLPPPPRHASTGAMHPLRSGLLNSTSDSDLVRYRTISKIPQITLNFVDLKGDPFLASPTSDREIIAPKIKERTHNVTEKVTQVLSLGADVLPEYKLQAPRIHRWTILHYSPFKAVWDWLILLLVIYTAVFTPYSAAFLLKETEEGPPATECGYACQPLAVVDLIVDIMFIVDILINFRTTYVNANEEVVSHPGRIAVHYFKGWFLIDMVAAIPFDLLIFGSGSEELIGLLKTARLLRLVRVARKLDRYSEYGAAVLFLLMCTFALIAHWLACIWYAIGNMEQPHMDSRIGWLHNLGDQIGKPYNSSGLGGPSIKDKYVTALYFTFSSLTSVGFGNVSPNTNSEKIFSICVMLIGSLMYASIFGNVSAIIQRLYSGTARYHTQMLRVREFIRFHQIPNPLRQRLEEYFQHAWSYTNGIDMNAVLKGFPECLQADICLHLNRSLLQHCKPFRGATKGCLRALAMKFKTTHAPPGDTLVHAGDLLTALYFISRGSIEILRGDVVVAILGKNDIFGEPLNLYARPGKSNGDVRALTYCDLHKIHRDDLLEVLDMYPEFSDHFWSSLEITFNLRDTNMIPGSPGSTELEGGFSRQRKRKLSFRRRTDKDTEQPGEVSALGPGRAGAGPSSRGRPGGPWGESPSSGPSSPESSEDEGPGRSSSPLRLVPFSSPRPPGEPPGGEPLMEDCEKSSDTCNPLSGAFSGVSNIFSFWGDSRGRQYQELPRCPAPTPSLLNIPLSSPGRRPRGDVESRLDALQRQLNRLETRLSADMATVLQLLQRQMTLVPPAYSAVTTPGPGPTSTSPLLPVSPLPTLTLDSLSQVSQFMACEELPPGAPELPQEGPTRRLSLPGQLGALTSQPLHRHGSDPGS

In order of rising “hERG current change (%, negative = inhibition) at 10uM” value:
1. OC(COC(c1ccc(Cl)cc1)c1ccc(Cl)cc1)CN1CCCC1 (stereo not drawn)  -77.4%
2. O=C(C1CCN(CCCc2ccccc2)CC1)N(CCc1ccccc1)Cc1ccccc1.O=C(O)C(=O)O  -75%
3. O=C(c1ccccc1)c1ccc(OCC(O)CN2CCN(S(=O)(=O)N3CCCCC3)CC2)cc1 (stereo not drawn)  -73.5%
4. O=C(C1CCN(CC2CC=CCC2)CC1)N(CCc1ccccc1)Cc1ccccc1 (stereo not drawn)  -72%
5. CC1CN(CC(O)COC(c2ccc(Cl)cc2)c2ccc(Cl)cc2)CC(C)O1.Cl (stereo not drawn)  -71.9%
6. CN(C)S(=O)(=O)N1CCN(CC(O)COc2ccc(C(=O)c3ccccc3)cc2)CC1 (stereo not drawn)  -70.2%
7. CN1CCN(CC(O)COC(c2ccc(Cl)cc2)c2ccc(Cl)cc2)CC1.Cl (stereo not drawn)  -69.3%
8. CCCCN(Cc1ccccc1)C(=O)C1CCN(Cc2sccc2C)CC1.O=C(O)C(=O)O  -68.3%
9. COc1ccc(C2CC(c3cccs3)=NN2C(=O)CSc2nc(=O)n3ccc(C)cc3n2)cc1 (stereo not drawn)  -65.4%
10. Cc1ccn2c(=O)nc(SCC(=O)N3N=C(c4cccs4)CC3c3ccc(F)cc3)nc2c1 (stereo not drawn)  -65%
11. CC1CCN(C(=O)C2CCN(CCCc3ccccc3)CC2)CC1.O=C(O)C(=O)O  -62.3%
12. CCC(=O)c1ccc(OCC(O)CN2CCN(S(=O)(=O)N3CCCCC3)CC2)cc1 (stereo not drawn)  -55.1%
13. CC1CCCN(C(=O)C2CCN(CCCc3ccccc3)CC2)C1.O=C(O)C(=O)O (stereo not drawn)  -47.5%
14. CCN(Cc1ccccc1)C(=O)C1CCN(CC2CC=CCC2)CC1.O=C(O)C(=O)O (stereo not drawn)  -46.9%
15. Cc1ccc(C2CC(c3cccs3)=NN2C(=O)CSc2nc(=O)n3ccc(C)cc3n2)cc1 (stereo not drawn)  -46.3%
16. O=C(C1CCCN(CCCc2ccccc2)C1)N1CCCCCC1.O=C(O)C(=O)O (stereo not drawn)  -46.2%
17. CCN(Cc1ccccc1)C(=O)C1CCN(Cc2sccc2C)CC1.O=C(O)C(=O)O  -44.3%
18. CCOC(=O)CSCC(=O)N1N=C(c2cccs2)CC1c1ccc(F)cc1 (stereo not drawn)  -34.1%
19. CN=C1C=C/C(=N/N=c2\ccn(O)cc2C)C=C1C  -32.6%
20. O=C(C1CC1)N(CCN(Cc1ccccc1)C(=O)C1CC1)Cc1ccccc1  -28.9%
21. CN(C)S(=O)(=O)N1CCN(CC(O)COc2ccc(-c3ccccc3)cc2)CC1 (stereo not drawn)  -27.3%
22. CN(C)S(=O)(=O)N1CCN(CC(O)COc2ccc3cc(Br)ccc3c2)CC1 (stereo not drawn)  -25.6%
23. CCC(=O)c1ccc(OCC(O)CN2CCCCC2)cc1.Cl (stereo not drawn)  -21.8%
24. CCC(=O)c1ccc(OCC(O)CN2CCN(S(=O)(=O)c3ccc(NC(C)=O)cc3)CC2)cc1 (stereo not drawn)  -20.5%
25. COc1cccc(CN(C(=O)Cn2nnc(-c3ccccc3F)n2)C(C(=O)NC(C)(C)C)c2ccncc2)c1 (stereo not drawn)  -18.7%
26. CC1CN(CC(O)COc2ccc(C(C)C)cc2)CC(C)O1.Cl (stereo not drawn)  -14.3%
27. O=C(Nc1cc(Cl)ccc1Oc1ccccc1)c1ccc(F)cc1  -14.1%
28. CN1CCN(CC(O)COc2ccc(Cl)cc2)CC1.Cl (stereo not drawn)  -12.5%
29. Cc1nn(-c2cc(N3CCNCC3)ccc2[N+](=O)[O-])c(=O)c2ccccc12  -11.4%
30. CC(C)c1ccc(OCC(O)CN2CCCC2)cc1.Cl (stereo not drawn)  -11.1%
31. O=C(c1ccccc1)c1ccc(OCC(O)CN2CCOCC2)cc1 (stereo not drawn)  -10.8%
32. CC1CCCCC1NC(=O)c1nnc(Cc2ccc(Cl)cc2)o1 (stereo not drawn)  -9.72%
33. CCN1CCN(CC(=O)N2N=C(c3cccs3)CC2c2ccc(OC)cc2)C(=O)C1=O (stereo not drawn)  -8.83%
34. O=C(O)c1ccc(Cl)c(S(=O)(=O)N2CCCCCC2)c1  -8.34%
35. C/C(=N\NC(=O)CN(c1ccc(C)cc1)S(C)(=O)=O)c1cccs1  -8.31%
36. COCCn1c(N)c(C(=O)NCC2CCCO2)c2nc3ccccc3nc21 (stereo not drawn)  -7.66%
37. CCOc1c(Cl)cc(CNc2ccc(S(N)(=O)=O)cc2)cc1OC  -3.11%
38. COCCSc1ccccc1C(=O)Nc1nccs1  -2.77%
39. CCC(C)NC(=O)C1CCN(CCCc2ccccc2)CC1.O=C(O)C(=O)O (stereo not drawn)  -1.26%
40. CCN(CC)C(=O)C1CCN(CC2CC=CCC2)CC1 (stereo not drawn)  -0.0716%
41. Cc1cc(C)nc(N(C#N)CN2C(=O)c3ccccc3S2(=O)=O)n1  0.542%
42. O=[N+]([O-])c1ccc(N(c2ccccc2)c2ccccc2)cc1  4.46%
43. C=CCOc1ccc(/C=C/C(=O)OC(C)C(=O)Nc2ccc(NC(C)=O)cc2)cc1 (stereo not drawn)  4.6%
44. O=c1[nH]c(=O)c2nc3c4ccccc4c4ccccc4c3nc2[nH]1  4.75%
45. CCOc1ccc(N2C(=O)CN=C2Nc2ccccc2F)cc1  5.08%
46. COc1ccc(C2=NN(C(=O)CSc3nc(=O)n4ccc(C)cc4n3)C(c3ccc(C)cc3)C2)cc1 (stereo not drawn)  5.1%
47. O=S(=O)(N1CCCCC1)N1CCN(CC(O)COc2ccc3cc(Br)ccc3c2)CC1 (stereo not drawn)  7.33%
48. COC(=O)C(C)(C(=O)OC)c1ccccc1[N+](=O)[O-]  7.93%
49. COc1ccc(Br)cc1CNc1ccccc1.O=C(O)C(=O)O  9.4%
50. COC(=O)C1=C(C)N=C2SCCC(=O)N2C1c1cccs1 (stereo not drawn)  10.4%
51. CN1CCN(CC(O)COC(c2ccccc2)c2ccccc2)CC1 (stereo not drawn)  11.2%
52. CCN(CC)C(=O)C1CCCN(Cc2sccc2C)C1 (stereo not drawn)  11.6%
53. Cc1nc(CNC(=O)CC2C(=O)NCCN2Cc2ccc(F)cc2)cs1 (stereo not drawn)  11.9%
54. CCOP(=O)(O)c1ccccc1OCCCCCOc1ccccc1P(=O)(O)OCC  14.5%
55. O=C(O)C(=O)O.c1ccc(CNC23CC4CC(CC(C4)C2)C3)nc1  15.3%
56. COc1ccc(OCC(O)CN2CC(C)OC(C)C2)cc1.Cl (stereo not drawn)  17.5%
57. CN(CC(=O)Nc1ccc(Cl)cc1)C(=O)CNC(=O)Cc1cccc2ccccc12  20.1%
